Structures can show the parent of a compound that is named as a salt.
How the values were obtained:
Details in all cases: incubation time: 27 h, anaerobic, 37 °C;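 for the amine columns active = adjusted P below 0.05 in both replicates with a change the same way and a mean fold change under 0.8 or over 1.25; inactive = the rest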
[1] = test system: Clostridium sporogenes DSM 1664; assay: growth (OD595) fold change vs plate DMSO controls (fold change (ratio)); higher = more growth
In short: (§1)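 Growth is the fold change relative to the median of plate DMSO controls. Readings came from anaerobic mGAM cultures in 96-well plates grown for 27 h at 37 °C and read at 595 nm. They were blank-subtracted, corrected for compound background with 20 µM compound solutions in water, and converted to OD with a calibration factor of 5. Values are means of 2 biological replicates, and fold changes above 1.5 were set to NA.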

Escherichia coli IAI1 [2] = assay: as above
In short: as §1

[3] = test system: Klebsiella aerogenes DSM 30053; assay: as above
In short: as §1

[4] = test system: Ruminococcus gnavus DSM 108212; assay: as above
In short: as §1

[5] = test system: Klebsiella aerogenes DSM 30053; assay: fold change of Histamine concentration vs plate DMSO controls (fold change (ratio)); higher = more amine produced, active = hit call of the paper (significant change in both replicates, either direction)
In short: (§2)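 In 80 µL wells, cultures of four gut bacterial strains in mGAM started at OD 0.1 before a 1:1 dilution and grew anaerobically at 37 °C for 27 h. Compounds were added to 20 µM final, except sweeteners at 50 µM final. After extraction of whole cultures with cold acetonitrile/methanol plus 0.1% formic acid and centrifugation, amines were measured by LC–triple-quadrupole MS in dynamic MRM mode against external calibration curves, with within-batch drift correction. Values give fold change over DMSO controls on the same plate, averaged across 2 biological replicates.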

[6] = test system: Clostridium sporogenes DSM 1664; assay: fold change of Tryptamine concentration vs plate DMSO controls (fold change (ratio)); higher = more amine produced, active = hit call of the paper (significant change in both replicates, either direction)
In short: as §2

[7] = test system: Ruminococcus gnavus DSM 108212; assay: as above
In short: as §2

Escherichia coli IAI1 [8] = assay: fold change of Putrescine concentration vs plate DMSO controls (fold change (ratio)); higher = more amine produced, active = hit call of the paper (significant change in both replicates, either direction)
In short: as §2

[9] = test system: Klebsiella aerogenes DSM 30053; assay: as above
In short: as §2

Escherichia coli IAI1 [10] = assay: fold change of Cadaverine concentration vs plate DMSO controls (fold change (ratio)); higher = more amine produced, active = hit call of the paper (significant change in both replicates, either direction)
In short: as §2

[11] = test system: Klebsiella aerogenes DSM 30053; assay: as above
In short: as §2

[12] = test system: Ruminococcus gnavus DSM 108212; assay: fold change of 2-Phenylethylamine concentration vs plate DMSO controls (fold change (ratio)); higher = more amine produced, active = hit call of the paper (significant change in both replicates, either direction)
In short: as §2

SMILES	growth [1]	growth (Escherichia coli IAI1 [2])	growth [3]	growth [4]	fold change of Histamine concentration [5]	fold change of Tryptamine concentration [6]	fold change of Tryptamine concentration [7]	fold change of Putrescine concentration (Escherichia coli IAI1 [8])	fold change of Putrescine concentration [9]	fold change of Cadaverine concentration (Escherichia coli IAI1 [10])	fold change of Cadaverine concentration [11]	fold change of 2-Phenylethylamine concentration [12]
O=C(COc1ccc(Cl)cc1)N1CCN(Cc2ccc3c(c2)OCO3)CC1 [Fipexide hydrochloride] (20 µM)	1.05	0.947	0.961	0.87	1 (inactive)	0.943 (inactive)	0.945 (inactive)	1 (inactive)	1.01 (inactive)	0.953 (inactive)	1.01 (inactive)	0.916 (inactive)
Nc1c2c(nc3ccccc13)CCCC2 [Tacrine hydrochloride] (20 µM)	0.896	0.951	0.932	0.696	1.05 (inactive)	1.03 (inactive)	1.12 (inactive)	0.945 (inactive)	0.94 (inactive)	1.04 (inactive)	1.15 (inactive)	1.32 (active)
CC(=O)N[C@@H](CCC(N)=O)C(=O)O [Acetyl-L-glutamine] (20 µM)	1.04	0.982	0.977	1.12	1.03 (inactive)	0.997 (inactive)	1.02 (inactive)	0.98 (inactive)	1 (inactive)	0.977 (inactive)	0.99 (inactive)	1.05 (inactive)
COc1ccc(C(=O)c2ccccc2)c(O)c1 [Oxybenzone] (20 µM)	0.901	0.808	0.963	0.984	0.962 (inactive)	0.954 (inactive)	1.03 (inactive)	0.823 (inactive)	1 (inactive)	1.07 (inactive)	1 (inactive)	0.979 (inactive)
C[C@H](NCc1ccc(OCc2cccc(F)c2)cc1)C(N)=O [Safinamide] (20 µM)	0.894	0.992	1	1.07	1.02 (inactive)	1.03 (inactive)	0.99 (inactive)	1 (inactive)	1 (inactive)	1.02 (inactive)	0.983 (inactive)	0.96 (inactive)
Cc1onc(-c2ccccc2Cl)c1C(=O)N[C@@H]1C(=O)N2[C@@H]1SC(C)(C)[C@@H]2C(=O)O [Cloxacillin sodium salt] (20 µM)	0	1.02	1.08	0.171	0.987 (inactive)	0.0211 (active)	0.0749 (active)	0.997 (inactive)	1.02 (inactive)	0.999 (inactive)	1.02 (inactive)	0.0503 (active)
CCN(CC)C(=O)C1(c2ccccc2)CC1CN (stereo unspecified) [Milnacipran hydrochloride] (20 µM)	1	1.02	1.03	1.16	0.968 (inactive)	1.11 (inactive)	1.09 (inactive)	0.94 (inactive)	0.958 (inactive)	0.895 (inactive)	1.04 (inactive)	1.12 (inactive)
OCCN1CCN(CCCN2c3ccccc3Sc3ccc(C(F)(F)F)cc32)CC1 [Fluphenazine dihydrochloride] (20 µM)	1.03	1.13	1.05	0.85	0.925 (inactive)	1.22 (inactive)	0.878 (inactive)	1.09 (inactive)	0.982 (inactive)	1.11 (inactive)	1.03 (inactive)	0.869 (inactive)
O=C1NCN(c2ccccc2)C12CCN(CCCC(c1ccc(F)cc1)c1ccc(F)cc1)CC2 [Fluspirilene] (20 µM)	0.921	0.951	1.01	1.01	0.981 (inactive)	0.959 (inactive)	0.814 (inactive)	0.996 (inactive)	0.994 (inactive)	1.02 (inactive)	0.995 (inactive)	0.884 (inactive)
Clc1ccc(COC(Cn2ccnc2)c2ccc(Cl)cc2Cl)c(Cl)c1 (stereo unspecified) [Miconazole] (20 µM)	1.25	1.18	1.01	0.232	0.926 (inactive)	0.725 (active)	0.257 (active)	1.2 (inactive)	0.99 (inactive)	0.974 (inactive)	1.01 (inactive)	0.277 (active)
CCCSS/C(CCO)=C(/C)N(C=O)Cc1cnc(C)nc1N [Prosultiamine] (20 µM)	0.945	1.01	0.993	0.919	0.951 (inactive)	1.09 (inactive)	1.09 (inactive)	0.949 (inactive)	0.98 (inactive)	0.958 (inactive)	0.984 (inactive)	1.16 (inactive)
CN1CCN(c2c(F)cc3c(=O)c(C(=O)O)cn(CCF)c3c2F)CC1 [Fleroxacin] (20 µM)	0	0	0	0	0.153 (active)	0.0453 (active)	1.08 (inactive)	0.785 (inactive)	0.902 (inactive)	0.26 (active)	0.961 (inactive)	1.15 (inactive)
Cn1cnc([N+](=O)[O-])c1Sc1ncnc2[nH]cnc12 [Azathioprine] (20 µM)	1.11	1.03	0.993	1.49	0.991 (inactive)	1.04 (inactive)	0.965 (inactive)	0.977 (inactive)	0.99 (inactive)	0.974 (inactive)	0.992 (inactive)	0.984 (inactive)
C=C1C[C@@]23CC[C@H]4[C@@](C)(CCC[C@@]4(C)C(=O)O[C@@H]4O[C@H](CO)[C@@H](O)[C@H](O)[C@H]4O)[C@@H]2CC[C@]1(O[C@@H]1O[C@H](CO)[C@@H](O)[C@H](O)[C@H]1O)C3 [Rubusoside] (50 µM)	1.1	1	0.969	1.01	1.01 (inactive)	1 (inactive)	0.989 (inactive)	1.05 (inactive)	1.01 (inactive)	1.02 (inactive)	0.991 (inactive)	0.981 (inactive)
COC(=O)[C@H](Cc1ccccc1)NC(=O)[C@@H](N)CC(=O)O [Aspartame] (50 µM)	1.05	0.921	0.997	1.01	1.03 (inactive)	0.944 (inactive)	1.01 (inactive)	0.968 (inactive)	1.01 (inactive)	1.04 (inactive)	0.99 (inactive)	1.04 (inactive)
CCOC(=O)[C@@](C)(N)Cc1ccc(O)c(O)c1 [Methyldopate hydrochloride] (20 µM)	0.926	1.05	1.03	1.14	0.963 (inactive)	1.04 (inactive)	1.09 (inactive)	1.22 (inactive)	0.975 (inactive)	0.898 (inactive)	1.02 (inactive)	1.07 (inactive)
CC(=O)c1ccc(S(=O)(=O)NC(=O)NC2CCCCC2)cc1 [Acetohexamide] (20 µM)	0.85	1.02	0.972	1.33	1.05 (inactive)	1.03 (inactive)	0.951 (inactive)	0.999 (inactive)	1 (inactive)	1.05 (inactive)	0.984 (inactive)	0.942 (inactive)
COc1cc2nc(N3CCN(C(=O)C4CCCO4)CC3)nc(N)c2cc1OC (stereo unspecified) [Terazosin hydrochloride] (20 µM)	1.07	1.02	1	0.977	1.08 (inactive)	1.03 (inactive)	0.952 (inactive)	0.936 (inactive)	1.03 (inactive)	1 (inactive)	1.01 (inactive)	0.948 (inactive)
Clc1ccc(C(c2ccccc2Cl)C(Cl)Cl)cc1 (stereo unspecified) [Mitotane] (20 µM)	1.01	1.04	1.03	1.34	1.01 (inactive)	0.997 (inactive)	1.01 (inactive)	1.03 (inactive)	1 (inactive)	1.03 (inactive)	1.01 (inactive)	1.03 (inactive)
CCOc1ccc(NC(=O)CC(C)O)cc1 (stereo unspecified) [Bucetin] (20 µM)	0.973	0.985	0.995	1.07	0.984 (inactive)	0.999 (inactive)	0.95 (inactive)	0.997 (inactive)	1.01 (inactive)	0.977 (inactive)	0.993 (inactive)	0.936 (inactive)
C[C@@H](NCCCc1cccc(C(F)(F)F)c1)c1cccc2ccccc12 [Cinacalcet hydrochloride] (20 µM)	0.918	1.02	1.03	1.2	0.977 (inactive)	0.995 (inactive)	0.807 (inactive)	1.11 (inactive)	1.01 (inactive)	0.693 (inactive)	0.999 (inactive)	0.946 (inactive)
C/C(=C\C(=O)OCCCCCCCCC(=O)O)C[C@@H]1OC[C@H](C[C@@H]2O[C@H]2[C@@H](C)[C@H](C)O)[C@@H](O)[C@H]1O [Mupirocin] (20 µM)	0.909	0.423	0.631	0.934	0.384 (active)	0.968 (inactive)	1.04 (inactive)	0.182 (active)	0.7 (active)	0.209 (active)	0.763 (active)	0.957 (inactive)
CC1(C)S[C@@H]2[C@H](NC(=O)C(c3ccccc3)S(=O)(=O)O)C(=O)N2[C@H]1C(=O)O (stereo partly specified) [Sulbenicillin sodium salt] (20 µM)	0	0.378	0.634	0	1.18 (inactive)	0.0125 (active)	0.086 (active)	1.84 (inactive)	0.969 (inactive)	1.87 (active)	1.08 (inactive)	0.0641 (active)

— the supplement of paper PMC12494721
